Experimental data published in PubChem BioAssay.
Values without a mark were called inactive. Results filed as inconclusive are left out. The source made the active and inactive calls.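 Rule for the calls, unless noted: active = viability at or below 27.92% in each of two runs, the all-compound median minus 4 SD; inconclusive = no clear call, values can overlap the other calls; inactive = the rest.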

Test: growth suppression of PTEN-deleted HCT116, pilot screen, cell-based, HCT116 clonal line, CellTiter-Glo (AID 824);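 note: 0% = 20 µM Hyamine control and 100% = vehicle cell control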
Settings: 60 h, at 10 µM, active compounds read low

| Structure (SMILES) | viability |
| --- | --- |
| Cc1ccc(C2/C(=C(/O)c3ccc(Br)cc3)C(=O)C(=O)N2Cc2ccco2)o1 (stereo not drawn) | 65% |
| C=CCN(C(=O)CN1CCOCC1)c1nc(C)c(-c2ccccc2)s1 | 87.4% |
| CCOc1cccc(=O)c2c(C)n(Cc3ccco3)c(C)c12 | 84.9% |
| CCOc1ccc(N(CC(=O)Nc2ccc(C)cc2)S(=O)(=O)c2c(C)noc2C)cc1 | 67.4% |
| CCCc1ccc(Oc2cn[nH]c2-c2ccc(O)cc2O)cc1 | 78.7% |
| CCOC(=O)N1CCN(C(=O)C2CCN(Cc3nc(-c4ccccc4C)oc3C)CC2)CC1 | 88% |
| Cc1cccc(NC(=O)CN2CCN(CC(=O)Nc3cccc(C)c3)CC2)c1 | 98% |
| COc1ccc(-c2nc(CSCC(=O)N3CCC(C(N)=O)CC3)c(C)o2)cc1OC | 98.3% |
| O=C1CC(c2ccco2)Sc2nc3ccccc3n21 (stereo not drawn) | 80.3% |
| COc1cc(NC(=O)c2onc(C)c2Cl)c(OC)cc1Cl | 94.5% |
| C/C(=C1/SC(N2CCOCC2)=NC1=O)c1ccc(Br)cc1 | 101% |
| COc1ccc(OC)c(C2=Nn3c(nnc3-c3ccncc3)SC2)c1 | 71.1% |
| CCOc1ccc2nc(N3CCCC(C(=O)N4CCN(CC)CC4)C3)sc2c1 (stereo not drawn) | 96.2% |
| O=C(Nc1nccs1)C12CC3CC(C1)CC(C(=O)Nc1nccs1)(C3)C2 | 78.7% |
| O=C(NC1CCCCC1)N1CCCc2ccccc21 | 84% |
| COc1ccc(C(=O)OCCN2C(=O)c3ccccc3C2=O)cc1 | 93.7% |
| OC(COc1ccccc1Cl)CN1CCN(CC(O)COc2ccccc2Cl)CC1 (stereo not drawn) | 81.9% |
| COCCNC(=O)CN1C(=O)CC(C)(C)S(=O)(=O)c2ccccc21 | 101% |
| Cc1ccc(S(=O)(=O)NCC(=O)N2CCC(C)CC2)cc1 | 107% |
| CCOc1ccc(C2CC(c3cccc(OC)c3)n3nc(N)nc3N2)cc1 (stereo not drawn) | 92.3% |

| Structure (SMILES) | viability |
| --- | --- |
| Cc1ccc(C2CC(c3cccc(Br)c3)n3nc(N)nc3N2)cc1 (stereo not drawn) | 67.2% |
| Cc1cc(Nc2cccc(F)c2)n2nc(C)nc2n1 | 94.4% |
| CCSc1nnc(NC(=O)CSc2nc3c(c(=O)n2-c2ccccc2)SCC3)s1 | 103% |
| O=c1oc2ccccc2n1Cc1ccccc1Cl | 99.5% |
| Cc1ccc(-c2nc(NC(=O)CSc3nnc(C)s3)ns2)cc1 | 102% |
| CC1(C)CC2CC(C)(CN2C(=O)c2cc(-c3ccccc3O)on2)C1 (stereo not drawn) | 61.9% |
| CC1CC(C)CN(S(=O)(=O)c2ccc(NC(=O)C3COc4ccccc4O3)cc2)C1 (stereo not drawn) | 54.7% |
| O=C(Nc1scc(-c2cccs2)c1C(=O)O)c1cccs1 | 105% |
| Cc1nc2ccccn2c1C(=O)NC1CCCCC1 | 103% |
| O=c1[nH]c2ccc(Cl)cc2c(-c2ccccc2)c1N1CCOCC1 | 88% |
| CCOC(=O)CN1c2ccccc2NC(=O)CC1C (stereo not drawn) | 98.9% |
| CCCCCn1c(=N)n(CC(O)COc2ccccc2OC)c2ccccc21 (stereo not drawn) | 21.9% (active) |
| COc1ccc(N2C(=O)c3ccccc3NC23CCCCC3)cc1 | 91.5% |
| Cc1cccc(N2CCN(C(=O)C3CCN(S(=O)(=O)c4cccc5cccnc45)CC3)CC2C)c1 (stereo not drawn) | 67.1% |
| CC(=O)Nn1cc2c(=O)n(C)c(=O)n(C)c2c1 | 99.7% |
| CC1=C(C(=O)OCCOc2ccccc2)C(c2ccc(C)o2)C2=C(CC(C)(C)CC2=O)N1 (stereo not drawn) | 78.6% |
| N/C(CC(=O)Nc1cccc(C(F)(F)F)c1)=N/O | 101% |
| COc1ccccc1CNC(=O)CCn1c(=O)oc2ccccc21 | 96.2% |
| Cc1ccc(C(=O)N(Cc2nc(-c3ccc(C)cc3)no2)C(C)C)cc1 | 94.5% |

Test: inhibitors of the yeast RAM network, pilot screen, dse1pr::URA3 reporter, 5-FOA selection (AID 869;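 active = inhibition over a set limit, the all-compound mean plus 3 SD, in both replicate runs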;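 note: 0% = DMSO wells with no growth and 100% = 10 µM 1-NA-PP1 with full growth; RAM network block rescues cells from 5-FOA so hits raise OD615 growth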)
Settings: S. cerevisiae dse1pr::URA3 5-FOA growth, OD615, 2 d; at 10 µM; active compounds read high; strain carries analog-sensitive mutant Cbk1 kinase

| Structure (SMILES) | inhibition [%] |
| --- | --- |
| Cc1ccc(C2/C(=C(/O)c3ccc(Br)cc3)C(=O)C(=O)N2Cc2ccco2)o1 (stereo not drawn) | 0.82 |
| C=CCN(C(=O)CN1CCOCC1)c1nc(C)c(-c2ccccc2)s1 | -0.245 |
| CCOc1cccc(=O)c2c(C)n(Cc3ccco3)c(C)c12 | 0.975 |
| CCOc1ccc(N(CC(=O)Nc2ccc(C)cc2)S(=O)(=O)c2c(C)noc2C)cc1 | 1.29 |
| CCCc1ccc(Oc2cn[nH]c2-c2ccc(O)cc2O)cc1 | 0.7 |
| CCOC(=O)N1CCN(C(=O)C2CCN(Cc3nc(-c4ccccc4C)oc3C)CC2)CC1 | 0.75 |
| Cc1cccc(NC(=O)CN2CCN(CC(=O)Nc3cccc(C)c3)CC2)c1 | 0.165 |
| COc1ccc(-c2nc(CSCC(=O)N3CCC(C(N)=O)CC3)c(C)o2)cc1OC | 0.78 |
| O=C1CC(c2ccco2)Sc2nc3ccccc3n21 (stereo not drawn) | 0.365 |
| COc1cc(NC(=O)c2onc(C)c2Cl)c(OC)cc1Cl | 1.35 |
| C/C(=C1/SC(N2CCOCC2)=NC1=O)c1ccc(Br)cc1 | 1.26 |
| COc1ccc(OC)c(C2=Nn3c(nnc3-c3ccncc3)SC2)c1 | 0.84 |
| CCOc1ccc2nc(N3CCCC(C(=O)N4CCN(CC)CC4)C3)sc2c1 (stereo not drawn) | 0.775 |
| O=C(Nc1nccs1)C12CC3CC(C1)CC(C(=O)Nc1nccs1)(C3)C2 | 1.25 |
| O=C(NC1CCCCC1)N1CCCc2ccccc21 | 0.345 |
| COc1ccc(C(=O)OCCN2C(=O)c3ccccc3C2=O)cc1 | 0.645 |
| OC(COc1ccccc1Cl)CN1CCN(CC(O)COc2ccccc2Cl)CC1 (stereo not drawn) | 0.495 |
| COCCNC(=O)CN1C(=O)CC(C)(C)S(=O)(=O)c2ccccc21 | 0.31 |
| Cc1ccc(S(=O)(=O)NCC(=O)N2CCC(C)CC2)cc1 | 0.475 |
| CCOc1ccc(C2CC(c3cccc(OC)c3)n3nc(N)nc3N2)cc1 (stereo not drawn) | 0.875 |

| Structure (SMILES) | inhibition [%] |
| --- | --- |
| Cc1ccc(C2CC(c3cccc(Br)c3)n3nc(N)nc3N2)cc1 (stereo not drawn) | 1.82 |
| Cc1cc(Nc2cccc(F)c2)n2nc(C)nc2n1 | 1.08 |
| CCSc1nnc(NC(=O)CSc2nc3c(c(=O)n2-c2ccccc2)SCC3)s1 | 2.82 |
| O=c1oc2ccccc2n1Cc1ccccc1Cl | 1.56 |
| Cc1ccc(-c2nc(NC(=O)CSc3nnc(C)s3)ns2)cc1 | 0.34 |
| CC1(C)CC2CC(C)(CN2C(=O)c2cc(-c3ccccc3O)on2)C1 (stereo not drawn) | 2.44 |
| CC1CC(C)CN(S(=O)(=O)c2ccc(NC(=O)C3COc4ccccc4O3)cc2)C1 (stereo not drawn) | 3.38 |
| O=C(Nc1scc(-c2cccs2)c1C(=O)O)c1cccs1 | 1.41 |
| Cc1nc2ccccn2c1C(=O)NC1CCCCC1 | 1.17 |
| O=c1[nH]c2ccc(Cl)cc2c(-c2ccccc2)c1N1CCOCC1 | 0.985 |
| CCOC(=O)CN1c2ccccc2NC(=O)CC1C (stereo not drawn) | 0.895 |
| CCCCCn1c(=N)n(CC(O)COc2ccccc2OC)c2ccccc21 (stereo not drawn) | -0.235 |
| COc1ccc(N2C(=O)c3ccccc3NC23CCCCC3)cc1 | 0.47 |
| Cc1cccc(N2CCN(C(=O)C3CCN(S(=O)(=O)c4cccc5cccnc45)CC3)CC2C)c1 (stereo not drawn) | 2.65 |
| CC(=O)Nn1cc2c(=O)n(C)c(=O)n(C)c2c1 | 1.68 |
| CC1=C(C(=O)OCCOc2ccccc2)C(c2ccc(C)o2)C2=C(CC(C)(C)CC2=O)N1 (stereo not drawn) | 1.73 |
| N/C(CC(=O)Nc1cccc(C(F)(F)F)c1)=N/O | 1.16 |
| COc1ccccc1CNC(=O)CCn1c(=O)oc2ccccc21 | 2.48 |
| Cc1ccc(C(=O)N(Cc2nc(-c3ccc(C)cc3)no2)C(C)C)cc1 | 1.33 |
